Rows were chosen to be rich in hits. Some 31% of all compounds tested hit in one or more screens of this group.
PLAP act = activates human placental alkaline phosphatase | P05187 | purified PLAP enzyme, luminescent substrate read-out; hits give high values | activation fold at 20 µM | 96,000 compounds, 1.2% hits | AID 696; in the data active = activation fold above about 2
CYP2C19 inh = blocks human cytochrome P450 2C19. P33261. CYP2C19 Supersomes, luciferin-H EGE luminescence, 30 min. inhibition, % at 5 µM. 96,000 compounds, 21% hits;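 active = CYP2C19 inhibition above a set limit at 5 µM in the primary screen, cut at about 50% in these data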;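 note: plate controls were negative control wells for no effect and 2.5 mM tranylcypromine positive control for full effect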
CYP2C9 act = increases human cytochrome P450 2C9 activity. recombinant CYP2C9, luciferin-H conversion, luminescence; hits give high values; factor 1 = untreated enzyme, 0 = blocked. activation factor at 5 µM. 96,000 compounds, 1.4% hits;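 active = activation factor of 2 or more for CYP2C9 at a 5 µM dose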;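 note: 0 = sulfaphenazole-blocked wells and 1 = vehicle-only wells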
CYP2C9 inhib = human CYP2C9 inhibition | P11712 | CYP2C9 Supersomes, luciferin-H conversion, luminescence | 96,000 compounds, 20% hits | inhibition, % at 5 µM;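 active = blocking of liver enzyme CYP2C9 beyond about 50% at 5 µM, limit read from the data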
CYP2C19 act = increases human CYP2C19 enzyme activity. P33261. recombinant CYP2C19, luciferin-H EGE luminescence; hits give high values; 0 = fully inhibited enzyme, 1 = untreated enzyme. activation factor at 5 µM. 96,000 tested, under 10 active. AID 1025;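 active = activation factor of at least 2 at 5 µM in the primary screen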;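 note: 0 = wells with 2.5 mM tranylcypromine and 1 = vehicle-only wells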
An asterisk follows results filed as active.

SMILES	PLAP act	CYP2C19 inh	CYP2C9 act	CYP2C9 inhib	CYP2C19 act
CCn1c(=O)cc(SCC(=O)N2CCN(c3ccccc3OC)CC2)c2ccccc21	1.5	43	2.3*	-129	0.6
COCCCn1c(=NC(=O)c2ccncc2)c(C#N)cc2c(=O)n3cccc(C)c3nc21	1	70*	0.2	81*	0.3
O=C(N/N=C/c1ccco1)c1cc(-c2ccc3ccccc3c2)n[nH]1	2.7*	29	0.7	30	0.7
Cc1ccc(CNC(=O)CNS(=O)(=O)c2cccc3nsnc23)cc1	1	31	0.5	52*	0.7
CCc1ccc2c(c1)[C@]1(C(=O)N2)[C@@H]2C(=O)N(Cc3ccccc3)C(=O)[C@@H]2[C@@H]2CCCN21	1.3	75*	0.3	68*	0.3
CN(CC(=O)N1CCN(c2ccccn2)CC1)S(=O)(=O)c1ccc2ccccc2c1	1.5	26	2.7*	-172	0.7
COC(=O)CN1C(=S)N(Cc2ccccc2)C(=O)C1CC(=O)Nc1ccc(Br)cc1 (stereo not given)	1.1	12	0.7	28	0.9
CCN1CCCC1CNC(=O)C1CCN(Cc2nc(-c3cccc(Br)c3)oc2C)CC1 (stereo not given)	1.7	-20	1.1	-11	1.2
O=C(N1CCCCCC1)N1CCN(S(=O)(=O)N2CCCCC2)CC1	1.4	32	0.7	33	0.7
CCCc1c(C)c2c(C)[nH]nc2oc1=O	1	62*	1.8	-75	0.4
NS(=O)(=O)c1ccc(NC(=O)CSC2CCCCC2)cc1	0.9	4	0.9	12	1
CC1(C)CC(CC(=O)O)(c2ccc(Cl)cc2)CCO1 (stereo not given)	0.8	10	1	1	0.9
Cc1c(C(=O)N2CC(C)OC(C)C2)sc2nc(-c3ccc(F)cc3)cn12 (stereo not given)	1.4	-12	1.1	-9	1.1
Cc1cc(C)nc(SCCc2ccncc2)n1	1	73*	0.6	40	0.3
COc1ccccc1C(=O)Nc1ccccn1	0.9	28	1	-3	0.7
CCCC(c1nnnn1CCOC)N1CCN(C(=O)c2ccco2)CC1 (stereo not given)	1.1	50*	0.6	44	0.5
CCN(C(=S)Nc1ccccc1F)C1CCCCC1	1	42	0.9	13	0.6
c1ccc(CSc2ncccn2)cc1	0.9	-5	1.1	-11	1
O=C(Nc1ccccc1C(=O)OCn1nnc2ccccc2c1=O)c1ccco1	1.1	-2	0.7	33	1
O=c1c2c3c(sc2n(CCN2CCCCC2)c(=O)n1Cc1ccco1)CCCCC3	1.9	45	0.4	61*	0.5
CCc1nc(SCC(=O)N2c3ccccc3CC2C)c2c(C)c(C)sc2n1 (stereo not given)	1.4	64*	0	99*	0.4
Cc1nnc(SCC(=O)Nc2ccc3c(c2)OCCO3)n1N	1	-2	1	-3	1
Cc1ccc(-n2c(Cc3cccn3C)nnc2SCC(=O)Nc2ccc3c(c2)OCO3)cc1	1	46	0.4	56*	0.5
CCCn1nnc(NC(=S)NC(=O)CC)n1	0.9	71*	0.9	8	0.3
CN1C(=S)SC(/[N+]([O-])=C\c2ccco2)C1(C)C (stereo not given)	0.8	0	1.1	-9	1
SMILES	PLAP act	CYP2C19 inh	CYP2C9 act	CYP2C9 inhib	CYP2C19 act
CCN(CC)S(=O)(=O)c1ccc2oc(C(=O)NCCCN3CCOCC3)c(C)c2c1	2*	21	0.8	23	0.8
Cc1cc(C)nc(SCCS(=O)Cc2ccc(Cl)cc2)n1 (stereo not given)	1.4	81*	0.8	22	0.2
CCN(CCO)Cc1csc2ccc(Br)cc12	1.8	38	1.3	-28	0.6
CCC(=O)Nc1ccc(S(=O)(=O)Nc2cccnc2)cc1	1	31	0.5	48	0.7
CCC(=O)OCC(=O)c1c(N)n(Cc2ccccc2)c(=O)n(C)c1=O	1.2	66*	0.6	42	0.3
CC(C)COc1ccc(CSCCNC(=S)Nc2ccccc2)cc1	1	36	0.4	58*	0.6
c1ccc(CCNc2nc(-c3cccnc3)cs2)cc1	0.9	92*	0.4	59*	0.1
Nc1cc(C2CCCC2)nn1-c1ccccc1	0.9	92*	0.7	35	0.1
Fc1ccccc1CSc1nnc(Cn2cnc3ccccc32)n1-c1ccccc1	1.8	83*	0.7	32	0.2
COC(=O)c1cc(OC)c(OC)cc1NC(=S)N1CCN(c2ccccc2)CC1	1.4	100*	0.5	54*	0
